These results are taken from PubChem BioAssay AID372 (MTDP, 2006).

Values joined by “and” are separate entries in the source; they are usually repeats but may differ in a detail not shown here. Equal entries are not always repeated. The campaign covered roughly 100,000 compounds. About 770 (0.77%) were called active. Shown is part of a subset that was picked to be rich in actives. A number with no mark means an inactive call. Rule as the data show it: active = inhibition above about 50%; inactive = the rest.

The assay has as its target Gag-Pol polyprotein (Human immunodeficiency virus type 1 group M subtype B (isolate HXB2)) (UniProt P04585). Nature of the assay: RNase H inhibition, HIV 1 Gag Pol polyprotein, FRET biochemical assay, screening (AID 372). Conditions: HIV-1 RT RNase H, FRET RNA/DNA substrate fluorescence; at 10 µM; active compounds read high.
With `COc1ccc2nc(-c3ccccc3)c(-c3ccccc3)nc2c1`, the inhibition was 6%.
The result for `CCCOc1ccc(/C=C2\C(=O)N(c3ccc(S(N)(=O)=O)cc3)N=C2C)cc1OC` reads 6%; that for `C=CCc1cccc2cc(C(=O)Nc3ccc(C)c(Cl)c3)c(=O)oc12`, 0%; that for `CC1=NN(c2ccc(S(N)(=O)=O)cc2)C(=O)/C1=C\c1ccc(-c2ccc(S(N)(=O)=O)cc2)o1`, 32%.
Regarding `O=C(/C=C/c1ccccc1)NC(=S)Nc1ccc(NC(=O)c2ccccc2)cc1`, the inhibition is 9%.
As to `CCOC(=O)C1=C(c2ccccc2)S/C(=C2/C(=S)C(C)(C)N(C(C)=O)c3ccc(C)cc32)S1`, the inhibition was 24%.
Consider `Cn1c(O)c(C(=NCc2ccccc2)c2ccccc2)c(=O)n(C)c1=O`, for which the inhibition was 8%.
`COc1ccc(C2NC(=O)NC(C)=C2C(=O)OCC(Cl)(Cl)Cl)cc1OC` (stereo not given): the inhibition was 2%.
Under `COc1ccc(CCNC(=O)COc2ccccc2OC)cc1OC` stands 1%.
With `CCC(=O)Nc1ccc(NC(=S)NC(=O)c2ccco2)cc1`, the inhibition is 0%.
Regarding `O=C1/C(=C/c2ccc(O)c(O)c2)SC(=S)N1c1cccc(F)c1`, the inhibition is 84% (active).
`NC(=O)c1c(/N=C/c2cc(Cl)cc(Cl)c2O)sc2c1CCCC2`: the inhibition is 11%.
In the case of `CCCOc1ccc2ccccc2c1C=C1C(=O)NC(=S)NC1=O`, the inhibition is 23%.
Under `COc1ccc2c(c1)-c1c(ssc1=S)C(C)(C)N2C(=O)c1ccccc1Br` stands 27%; under `N#Cc1c(-c2ccc(Br)cc2)cc(-c2ccco2)c(C#N)c1N`, 58% (active).
With `Cc1ccc(C)n1-c1ccc(Cl)cc1C(=O)O`, the inhibition is 16%.
Consider `CC1=C(C(=O)OCCOc2ccccc2)C(c2ccc(O)cc2)C2=C(CC(c3ccccc3)CC2=O)N1` (stereo not given), for which the inhibition is 9%.
On to `CC(C)c1ccc(/C=C/C(=O)Nn2cnnc2)cc1`, for which the inhibition is 0%.
Take `O=C(NNC(=O)c1cccc(O)c1)c1ccc(Br)cc1`: the inhibition was 10%.
As for `COc1cccc(NC(=O)Nc2nnc(-c3ccccc3SCc3ccccc3F)s2)c1`, the inhibition is 23%.
With `O=C(Nc1ccc(Br)cc1)C1C2/C=C\CCCCC21` (stereo not given), the inhibition was 9%.
Under `CCn1c2ccccc2c2cc(C=Nc3ccc(C)c(F)c3)ccc21` stands 0%.
Regarding `CCc1ccc(OCCN2CCOCC2)cc1`, the inhibition was 50% (active).
As for `Cc1ccc([N+](=O)[O-])cc1NC(=O)C1CC1`, the inhibition is 0%.
As for `O=C1/C(=C/c2ccc([N+](=O)[O-])cc2)C=C(c2ccccc2)N1c1ccc(O)cc1`, the inhibition is 54% (active).
Regarding `O=C(NC(=S)Nc1ccc(Br)cc1)c1ccc(Cl)cc1`, the inhibition was 1%.
Turning to `CCOC(=O)c1sc(NC(=O)Cn2nc([N+](=O)[O-])c([N+](=O)[O-])c2C)c(C(=O)OCC)c1C`, the inhibition was 6%.
In the case of `CCOc1cc(C(=S)N2CCC(C)CC2)ccc1O`, the inhibition was 50% (active).
With `Cc1cc(C)nc(SCC(=O)N/N=C/c2c(Cl)cccc2Cl)n1`, the inhibition was 20%.
Take `Cc1ccc(C)c(OCCOc2ccc(Cl)cc2/C=C2\SC(=S)NC2=O)c1`: the inhibition was 63% (active).
Under `CCOc1ccc(C(=O)NC(=S)Nc2ccc(Cl)cn2)cc1Cl` stands 60% (active); under `CCOc1ccc(N2C(=O)NC(=O)/C(=C\c3ccccc3OC)C2=O)cc1`, 5%.
In the case of `Cc1ccccc1N1C(=O)/C(=C/c2ccc(I)o2)C(=O)NC1=S`, the inhibition was 18%.
The result for `CCOc1ccc2ccccc2c1/C=N/NC(=O)CN1CCOCC1` reads 9%; that for `COc1ccc(OC)c(/C=C2/SC(=S)N(c3ccc(Cl)cc3)C2=O)c1`, 4%; that for `Cc1cccc(C2(c3cccc(C)c3)CC2C(=O)Nc2cc([N+](=O)[O-])ccc2O)c1` (stereo not given), 30%.
Consider `Cc1cccc(N2C(=O)NC(=O)/C(=C\c3cccn3-c3ccc(Br)cc3)C2=O)c1`, for which the inhibition is 27%.
`Cc1ccc(N(CC(=O)NC2CCCCC2)S(=O)(=O)c2ccc(F)cc2)cc1`: the inhibition is 56% (active).
The result for `O=C(NC(=S)Nc1cc([N+](=O)[O-])ccc1Cl)c1cccc(Cl)c1` reads 45%.
The result for `COc1ccc(Br)cc1/C=C1/SC(N2CCCCC2)=NC1=O` reads 14%; that for `CN(c1ccc(C(=O)N2CCCC2)cc1)S(=O)(=O)c1ccccc1`, 5%.
On to `CC(=O)Oc1ccc(C(=O)Nc2cccc([N+](=O)[O-])c2C)cc1`, for which the inhibition is 6%.
On to `COc1ccc(C(=O)NC(NC(=S)Nc2sc3c(c2C(N)=O)CCCC3)C(Cl)(Cl)Cl)cc1` (stereo not given), for which the inhibition is 11%.
The result for `CC(=O)NCCc1c(C)n(Cc2ccccc2)c2ccccc12` reads 2%; that for `O=C(Nc1cccc(Cl)c1)Nc1cc(Cl)ccc1Cl`, 0%; that for `CC(C)C(NC(=O)CN(c1ccccc1F)S(C)(=O)=O)C(C)C`, 11%.
`NC1=NC(=O)/C(=C/c2cccc(OS(=O)(=O)c3cccc([N+](=O)[O-])c3)c2)S1`: the inhibition was 3%.
As for `COc1ccc(C(=O)Nc2ccc(NC(=O)c3ccc(OC)cc3)cc2)cc1`, the inhibition is 16%.
In the case of `CCOc1ccc(Cc2c(O)n(-c3ccccc3)c(=S)[nH]c2=O)cc1`, the inhibition was 18%.
Take `COc1ccc(/C=C/c2nc3sc4c(c3c(=O)o2)CCCC4)cc1`: the inhibition is 14%.
In the case of `O=C1/C(=C\c2ccc(O)c(O)c2)SC(=S)N1c1cccc2ccccc12`, the inhibition is 72% (active).
`Nc1ccc(/C=C2/SC(=S)NC2=O)cc1`: the inhibition is 4%.
Turning to `COc1ccc2ccccc2c1/C=N/NC(=O)c1ccccc1C`, the inhibition is 13%.
For `N#Cc1cnn(-c2ccc3ccccc3c2)c1N`, the inhibition was 5%.
The result for `Cc1ccc(/C=C2/SC(=S)N(CCCC(=O)Nc3cc(Cl)ccc3O)C2=O)cc1` reads 16%; that for `O=C(/C=C/c1ccccc1)NC(=S)Nc1ccc(Br)cn1`, 21%; that for `O=C(Nc1ccc(N2CCOCC2)c(Cl)c1)c1cc([N+](=O)[O-])ccc1Cl`, 24%.
`COC(=O)C(=Cc1cc(Br)c(OCc2ccc([N+](=O)[O-])cc2)c(OC)c1)C(=O)OC`: the inhibition is 12%.
Under `CCOC(=O)c1c(NC(=O)Cc2ccc(Cl)cc2)sc(C(=O)Nc2ccccc2OC)c1C` stands 0%; under `O=C(/C=C/c1ccc(-c2ccccc2Br)o1)c1ccc(Cl)cc1`, 13%.
In the case of `CCc1c(C)c(C#N)c2nc3ccccc3n2c1Nc1ccc(N(CC)CC)cc1`, the inhibition is 30%.
The result for `Cc1ccc(N=Cc2cc(Br)cc(Br)c2O)c(C)c1` reads 4%; that for `COc1cccc(C=C2C(=O)c3ccccc3C2=O)c1`, 0%; that for `O=C1C=CC(=NS(=O)(=O)c2cc(Cl)ccc2Cl)C=C1`, 46%.
Regarding `O=[N+]([O-])c1ccccc1S(=O)(=O)NCCSc1ccccc1`, the inhibition is 33%.
Take `O=C(N/N=C/c1ccc(F)cc1)c1ccc(Cl)c(Cl)c1`: the inhibition was 4%.
As for `CC(=O)COc1ccc2c(c1)oc(=O)c1ccccc12`, the inhibition is 7%.
Regarding `Cc1cccc(N2C(=O)/C(=C/c3cccn3-c3ccccc3)C(=O)NC2=S)c1C`, the inhibition is 30%.
The result for `CC(C)(C)N(Cc1ccccc1)C(=O)CCCN1C(=O)/C(=C/c2cccs2)SC1=S` reads 37%.
The result for `CCOc1cc(/C=C/C(=O)O)c(Br)cc1OC` reads 8%.
With `CCOC(=O)c1c(N)sc2c1CCc1ccccc1-2`, the inhibition is 51% (active).
For `COc1cc(C2C(C(=O)/C=C/c3ccccc3)=C(O)C(=O)N2c2ccccn2)ccc1O` (stereo not given), the inhibition was 6%.
Under `CC(=O)Nc1cccc(NC(=O)c2ccc(Cl)cc2Cl)c1` stands 3%; under `O=S(=O)(Nc1nc2ccccc2s1)c1cccc2cccnc12`, 8%; under `CCC(C(=O)Nc1cc(Cl)ccc1OC)c1ccccc1` (stereo not given), 29%.
The result for `COc1ccc(C(=O)OCC(=O)c2ccc([N+](=O)[O-])cc2)cc1OC` reads 7%; that for `COc1ccc(Br)cc1/C=C/C(=O)Nc1ccc(O)c(-c2nc3ccccc3o2)c1`, 14%.
For the molecule `COc1cc(OC)cc(C(=O)N2CCN(c3ccc([N+](=O)[O-])cc3Cl)CC2)c1`, the inhibition was 9%.
The result for `CN1c2ccccc2-c2ccccc2C12C=Cc1cc(Br)ccc1O2` (stereo not given) reads 6%; that for `COc1cc(/C=C2\C(=O)N(c3ccc(S(N)(=O)=O)cc3)N=C2C)ccc1OCc1ccccc1`, 53% (active); that for `N#C/C(=C\c1ccc(O)c(O)c1)c1nc(-c2cccc([N+](=O)[O-])c2)cs1`, 60% (active).
With `O=C1NC(=O)N(Cc2ccco2)C(=O)/C1=C\c1ccc(-c2ccc(Cl)c(Cl)c2)o1`, the inhibition was 41%.
Take `CCN1CCn2c3c(c4cc(Br)ccc42)CCCC31` (stereo not given): the inhibition was 7% and 3%.
The result for `Cc1ccc2oc(-c3ccc(NC(=O)COc4ccc(Cl)cc4)cc3)nc2c1` reads 28%.
Turning to `O=C(O)c1ccc(N2C(=O)CC(N3CCN(Cc4ccc5c(c4)OCO5)CC3)C2=O)cc1` (stereo not given), the inhibition was 12%.
`O=C1NC(=S)S/C1=C\c1cccc(OS(=O)(=O)c2ccc([N+](=O)[O-])cc2)c1`: the inhibition was 57% (active).
`O=C(NC(=S)Nc1cccc(-c2nc3ccccc3s2)c1)c1cccs1`: the inhibition was 7%.
Regarding `Cc1ccc(NC(=O)/C=C/c2ccc(Cl)cc2)cc1`, the inhibition was 8%.
As for `COc1ccc(OC(C)C(=O)Nc2ccc(F)cc2)cc1` (stereo not given), the inhibition is 0%.
On to `COc1ccc(OCCOc2c(Cl)cc(/C=C3\SC(=S)NC3=O)cc2OC)cc1`, for which the inhibition is 47%.
In the case of `CS(=O)(=O)N(CC(=O)NCCSc1ccc(Cl)cc1)c1ccc(Br)cc1`, the inhibition is 8%.
Take `CC(c1ccccc1)C1CC(=O)N(c2ccc(F)cc2)C1=O` (stereo not given): the inhibition is 0%.
In the case of `COc1ccc(/C=C/C(=O)c2ccc(I)cc2)cc1`, the inhibition is 8%.
For `COC(=O)C1=C(C)N(Cc2ccccc2)C(=O)/C1=C\c1c(Cl)cccc1Cl`, the inhibition is 47%.
Under `Cc1ccc2cccc(OS(=O)(=O)c3cc(Cl)ccc3C)c2n1` stands 47%.

What is called inhibition is how much of the control response was suppressed.
